Measured potencies and affinities stand elsewhere. A number with no mark means an inactive call.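 The calls were made as follows: active = fluorescent signal decreased by at least 40%; inconclusive = no clear call, values can overlap the other calls; inactive = the rest, including activity opposite to the expected direction.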
test: inhibition of fibronectin matrix deposition – AH1F cells, Alexa488-fibronectin fluorescence, cherry-pick, set 2, dose response (AID 1117283); conditions: AH1F fibroblasts, overnight; series mostly up to 35 µM; activity change, negative = inhibition: at the top concentration;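 also: AH1F fibroblasts given Alexa488-labelled fibronectin at 24 nM final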

Row | Structure (SMILES) | activity change, negative = inhibition
1 | COC(=O)C[C@H]1CC[C@H]2[C@H](COc3ccc(NC(=O)Cc4cccs4)cc3C(=O)N2C)O1 | -7.38%
2 | CCS(=O)(=O)c1ncc(Cl)c(C(=O)Nc2ccc(S(=O)(=O)N3CCC(C)CC3)cc2)n1 | -6.19%
3 | COc1cccc(-c2ccc3c(c2)[C@@H]2[C@@H](CCN2S(=O)(=O)c2cccc(OC)c2)[C@H](CO)N3)c1 | -8.42%
4 | C[C@H](CO)N1C[C@H](C)[C@H](CN(C)Cc2ccccc2)Oc2ncc(-c3ccccc3)cc2C1=O | 2.38%
5 | COCC(=O)Nc1ccc2c(c1)C(=O)N(C)[C@H]1CC[C@H](CC(=O)NCc3ccccc3Cl)O[C@H]1CO2 | -9.35%
6 | Nc1c(C(=O)NCc2ccco2)nnn1Cc1ccccc1 | 1.35%
7 | CS(=O)(=O)N1CCN(c2ccc(NC(=O)c3ccc([N+](=O)[O-])o3)cc2)CC1 | 3.37%
8 | O=C(C[C@@H]1C[C@@H]2c3cc(NC(=O)c4ccc5c(c4)OCO5)ccc3O[C@@H]2[C@@H](CO)O1)NCc1ccc(Oc2ccccc2)cc1 | 3.19%
9 | COc1ccccc1N(CC(=O)N(CC(C)C)CC(C)C)S(=O)(=O)c1cccs1 | 2.52%
10 | CO[C@H]1CN(C)C(=O)c2cc(NC(=O)Nc3cc(Cl)cc(Cl)c3)ccc2OC[C@@H](C)NC[C@H]1C | 1.09%
11 | CN(C)C(=O)c1ccc(-c2ccc3c(c2)[C@H]2[C@H](CCN2C(=O)c2ccc(F)cc2)[C@H](CO)N3C)cc1 | -3.09%
12 | c1ccc2[nH]c(SCc3cn4cccnc4n3)nc2c1 | 1.3%
13 | O=S(=O)(c1ccccc1F)N1CC[C@@H]2[C@H](CO)Nc3ccc(-c4cccc(F)c4)cc3[C@@H]21 | -7.86%
14 | O=S(=O)(c1ccccc1F)N1CC[C@H]2[C@H](CO)Nc3ccc(-c4cccc(F)c4)cc3[C@H]21 | 23.3%
15 | Cc1ccc(C(O)c2ncc(-c3cccc4ccccc34)[nH]2)cc1F (centres undefined) | -7.33%
16 | N#Cc1ccc(-c2ccc3c(c2)[C@@H]2[C@@H](CCN2S(=O)(=O)c2cccc(F)c2)[C@@H](CO)N3)cc1 | 2.96%
17 | COC(=O)C[C@@H]1CC[C@H]2[C@H](COc3ccc(NC(=O)Cc4cccs4)cc3C(=O)N2C)O1 | -4.43% [at 30 µM]

Row | Structure (SMILES) | activity change, negative = inhibition
18 | S=C(NCC1CCCO1)Nc1ccc(Cl)cc1Cl (centres undefined) | -0.519%
19 | CC(C)(C)[S@@](=O)N1Cc2cc(C(=O)NCc3ccccc3F)nc(-c3cccc(-c4cncnc4)c3)c2[C@H]1CCO | 18.3%
20 | CN(C)c1ccc(-c2ccnc3c2CC(C)(C(=O)NCC2CC2)O3)cc1 (centres undefined) | 10.7%
21 | CN(C)C(=O)c1ccc(-c2ccc3c(c2)[C@@H]2[C@@H](CCN2C(=O)c2ccc(F)cc2)[C@@H](CO)N3C)cc1 | -0.065%
22 | COCC(=O)Nc1ccc2c(c1)C(=O)N(C)[C@H]1CC[C@@H](CC(=O)NCc3ccccc3Cl)O[C@@H]1CO2 | 8.6%
23 | COc1cccc(-c2ccc3c(c2)[C@@H]2[C@@H](CCN2S(=O)(=O)c2cccc(OC)c2)[C@@H](CO)N3)c1 | -8.07%
24 | Cc1cccc(N2CCN(S(=O)(=O)c3cn(C)cn3)CC2)c1C | 3.91%
25 | Cc1ccc(S(=O)(=O)N2CC[C@@H]3[C@H](CO)Nc4ccc(-c5cccc(C(=O)N(C)C)c5)cc4[C@@H]32)cc1 | 1.14%
26 | C[C@@H]1CN([C@H](C)CO)C(=O)c2cc(NC(=O)CCCN(C)C)ccc2O[C@H]1CN(C)Cc1ccc(-c2ccccc2)cc1 | 3.78%
27 | CO[C@@H]1CN(C)C(=O)c2cc(NC(=O)Nc3ccc(Cl)c(Cl)c3)ccc2OC[C@@H](C)NC[C@@H]1C | 0.023%
28 | N#C[C@@H]1[C@@H](c2ccccc2C2=CCCCC2)[C@H](CO)N1S(=O)(=O)c1ccccc1 | 2.88%
29 | C[C@@H]1CN([C@@H](C)CO)C(=O)c2cccc(NC(=O)Nc3ccc(C(F)(F)F)cc3)c2O[C@@H]1CN(C)C(=O)Nc1cccc2ccccc12 | 5.92%
30 | C[C@@H]1CN([C@H](C)CO)C(=O)c2cc(-c3ccccc3)cnc2O[C@H]1CN(C)Cc1ccccc1 | 5.66%
31 | C[C@@H]1CN([C@@H](C)CO)C(=O)c2cc(NC(=O)C3CCCCC3)ccc2O[C@@H]1CN(C)Cc1ccc(-c2ccccc2)cc1 | -14.2%
32 | COCC(=O)Nc1ccc2c(c1)C(=O)N(C)[C@@H]1CC[C@H](CC(=O)NCc3ccccc3Cl)O[C@H]1CO2 | -3.95%
33 | C[C@H](O)C#Cc1ccc2c(c1)O[C@@H](CN(C)C)[C@H](C)CN([C@H](C)CO)S2(=O)=O | -5.23%
34 | C[C@H](CO)N1C[C@H](C)[C@H](CN(C)Cc2ccc(-c3ccccc3)cc2)Oc2ccc(NC(=O)C3CCCCC3)cc2C1=O | -3.46% [at 30 µM]

— PubChem BioAssay AID1117283 (Broad Institute, 2014)
